Data published in PubChem BioAssay (NCI).
Compounds without any hit were thinned out: in the full panel of roughly 83,000, 20% have a hit.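 Single-concentration screen, 48 h exposure, 96-well plates. Endpoint: percent growth. Below 10 = active.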 Active and inactive are the calls of the source.

Key:
Test in all cases: NCI-60 one-dose screen, 48 h (100 = growth as untreated, 0 = no growth, -100 = all killed)
Conditions in all cases: 10 µM unless noted
[1] = test system: DU-145 prostate
[2] = test system: K-562 leukemia
[3] = test system: MALME-3M melanoma
[4] = test system: MDA-MB-231 breast
[5] = test system: RXF 393 renal
[6] = test system: SF-268 CNS
[7] = test system: SF-295 CNS
[8] = test system: SF-539 CNS
[9] = test system: UACC-257 melanoma
[10] = test system: M14 melanoma

Measured: growth

COc1nc2ccc(C)cc2cc1-c1nc2c(cnn2-c2ccc(Br)cc2)c(=O)[nH]1
inactive: [1] 53.4% | [2] 16% | [3] 73% | [4] 76.1% | [5] 15.9% | [6] 49.6% | [7] 26.7% | [8] 12.1% | [9] 47.4% | [10] 27.7%

COc1ccc(-c2nc3sc(-c4ccc(Cl)cc4)cn3n2)cc1
inactive: [1] 80.7% | [2] 61.5% | [3] 50.8% | [4] 13.3% | [5] 59% | [6] 65.1% | [7] 24.2% | [8] 15.4% | [9] 84.6% | [10] 91.1%

COc1ccccc1/C=C1\Oc2cc(OCCN3CCC(Cc4ccccc4)CC3)ccc2C1=O
inactive: [1] 102% | [2] 27.6% | [3] 76.8% | [4] 90.3% | [5] 69.9% | [6] 84.4% | [7] 96.6% | [8] 93.8% | [9] 95.1% | [10] 65.9%

Cc1nc2ccccc2c(/C=C/c2ccc(Cl)cc2)c1C(=O)/C=C/c1cccs1
inactive: [1] 79% | [2] 44.7% | [3] 107% | [4] 75.8% | [5] 83.7% | [6] 78.8% | [7] 82% | [8] 99.5% | [9] 79.9% | [10] 82%

CCN1C(=O)N(CC)C2Nn3c(s/c(=C4\C(=O)Nc5ccccc54)c3=O)=NC21 (stereo not given)
active: [5] -1.37%
inactive: [1] 10.2% | [2] 20.2% | [3] 56.5% | [4] 48.3% | [6] 64.9% | [7] 56.6% | [8] 10.9% | [9] 67.4% | [10] 14.9%

CCCCCCNC(=O)Oc1ccc(/C(=C(\C)c2ccc(OC)cc2)c2ccc(OCCN3CCCCC3)cc2)cc1
inactive: [1] 79.7% | [3] 34.8% | [4] 73.6% | [5] 47.2% | [6] 71.8% | [7] 33.3% | [8] 27.1%
active: [2] 6.45% | [9] -1.88% | [10] -37%

COc1ccc(-c2c(C(=O)NS(C)(=O)=O)n(Cc3cccc(C(F)(F)F)c3)c3ccccc23)cc1
inactive: [1] 100% | [2] 87.7% | [3] 76.8% | [4] 95.5% | [5] 111% | [6] 95% | [7] 89.8% | [8] 98.3% | [9] 95.2% | [10] 94.6%

CNc1nc2c(s1)C(c1cccc(F)c1)CC(=O)N2 (stereo not given)
inactive: [1] 106% | [2] 95.6% | [3] 110% | [4] 104% | [5] 93.9% | [6] 94.1% | [7] 104% | [8] 92% | [9] 107% | [10] 106%

COc1cccc2nc3n(c12)C(c1c(F)cccc1F)SC3 (stereo not given)
inactive: [1] 128% | [2] 84.6% | [3] 101% | [4] 93.2% | [5] 105% | [6] 108% | [7] 99.9% | [8] 95.7% | [9] 100% | [10] 111%

CCOC(=O)C1=C(N)Oc2c(sc3c(C)cccc23)C1c1ccc(Cl)cc1 (stereo not given)
active: [2] 9.65% | [5] -7.89% | [7] 4.92% | [8] 6.36%
inactive: [1] 21.6% | [3] 36.1% | [4] 49.8% | [6] 55.5% | [9] 63.4% | [10] 20.6%

OC(COc1ccccc1)CN1CCN(c2ccc(Cl)cc2)CC1 (stereo not given)
inactive: [1] 110% | [2] 73.8% | [3] 128% | [4] 94% | [5] 113% | [6] 99.4% | [7] 111% | [8] 116% | [9] 87.7% | [10] 101%

O=S(=O)(NCCCNc1cc(-c2c(-c3cccc(O)c3)nc3sccn23)ccn1)c1cccc2ccccc12
inactive: [1] 42.4% | [2] 21.3% | [3] 48.4% | [4] 72.2% | [5] 41.1% | [6] 41.5% | [7] 34.3% | [8] 72.2% | [9] 61.2% | [10] 45.4%

O=C(/C=C/c1sc(Cl)nc1Cl)c1ccc(F)cc1
inactive: [1] 92% | [2] 10% | [3] 79.3% | [4] 81.5% | [5] 93.3% | [6] 92.8% | [7] 95.7% | [8] 66.8% | [9] 95.9% | [10] 78.4%

COc1ccc(S(=O)(=O)n2c3ccccc3n3ncc(-c4nnc(C)o4)c23)cc1
inactive: [1] 22.8% | [2] 15.4% | [3] 66.9% | [4] 30.1% | [6] 53% | [9] 84.1% | [10] 15.4%
active: [5] -22.2% | [7] 6.74% | [8] -1.67%

COc1c(B(O)O)cc(C)cc1-c1nc2ccc3[nH]ncc3c2c2c1CCCC2
active: [5] -2.67%
inactive: [1] 72.6% | [2] 24.1% | [3] 91.6% | [4] 23.4% | [6] 50% | [7] 53.1% | [8] 12.5% | [9] 102% | [10] 97.4%

O=c1c2cc(F)ccc2sc2c(N3CCNCC3)nc3ccc(F)cc3c12
active: [1] -84.7% | [2] -37.8% | [4] -76.4% | [8] -89.4% | [10] -62%
inactive: [3] 82.6% | [5] 50.9% | [6] 48.3% | [7] 77.8% | [9] 96.3%

CC(=O)CC(c1cccs1)c1c(-c2ccccc2)[nH]c2ccccc12 (stereo not given)
inactive: [1] 103% | [2] 77.2% | [3] 104% | [4] 86.9% | [5] 99.9% | [6] 85.6% | [7] 80.4% | [8] 98.9% | [9] 103% | [10] 94.5%

Nc1nn(C(=O)Nc2ccc(Cc3ccccc3)cc2)c2ccc(Cl)cc12
active: [2] 3.86% | [8] -19.2%
inactive: [1] 85.6% | [3] 55.9% | [4] 59.7% | [5] 93.3% | [6] 81.4% | [7] 27% | [9] 42.1% | [10] 37.2%

CCCCn1c(=O)c(-c2cc(-c3ccc(Cl)cc3)nc(-c3ccc(Cl)cc3)c2)cc2cc(C)ccc21
inactive: [1] 112% | [2] 99.3% | [3] 105% | [4] 92.8% | [5] 105% | [6] 98% | [7] 99.1% | [8] 97.9% | [9] 100% | [10] 102%

Oc1ccc(Cl)cc1Cc1cc(Cl)cc(Cl)c1O
inactive: [1] 33.2% | [4] 69.2% | [5] 74% | [6] 42.3% | [8] 19.8% | [9] 74.1% | [10] 65.9%
active: [2] 5.3% | [3] -19.5% | [7] -15.1%

COc1cc(-c2nc3sccn3c2-c2ccnc(NCCCNS(=O)(=O)c3ccc(F)cc3)n2)ccc1F
inactive: [1] 76.1% | [2] 38.2% | [3] 75.1% | [4] 86.1% | [5] 71.6% | [6] 74.2% | [7] 57.1% | [8] 95.6% | [9] 77.8% | [10] 53.6%

CCN(CC)c1ccc(C2=NN(C(C)=O)C(c3cc(OC)c(OC)c(OC)c3)C2)cc1 (stereo not given)
inactive: [3] 21.7% | [6] 18.8% | [9] 55.9%
active: [1] -39.4% | [2] -4.46% | [4] 3.7% | [5] -44% | [7] 7.69% | [8] 2.39% | [10] -28.8%

OC(c1ccccc1)C(NC(Cc1ccccc1)c1ccccc1)c1ccccc1 (stereo not given)
inactive: [1] 98.7% | [2] 82.5% | [3] 91.9% | [4] 78.7% | [5] 102% | [6] 86.8% | [7] 93.1% | [8] 96.7% | [9] 91.6% | [10] 91.8%

COc1cc2oc(-c3ccc(O)cc3)cc(=O)c2c(O)c1-c1c(OC)cc(O)c2c(=O)cc(-c3ccc(O)cc3)oc12
active: [5] -44.1%
inactive: [1] 53.5% | [2] 44.5% | [3] 63.2% | [4] 48.5% | [6] 12.8% | [7] 67.1% | [8] 18% | [9] 91.5% | [10] 28%

CCCCNc1nc(NN2C(=O)c3cccc4cccc(c34)C2=O)nc(-n2cnc3ccccc32)n1
inactive: [1] 98.6% | [2] 34% | [3] 105% | [4] 87.8% | [5] 74.8% | [6] 89.9% | [7] 88.9% | [8] 75.9% | [9] 99% | [10] 103%

O=c1cc(SCc2ccccc2)nc[nH]1
inactive: [1] 121% | [2] 113% | [3] 111% | [4] 113% | [5] 124% | [6] 106% | [7] 100% | [8] 108% | [9] 108% | [10] 106%

CNCCCNc1nc2ccccc2c2c(=O)c3cc(OC)ccc3sc12
active: [2] -20.3%
inactive: [1] 65.4% | [3] 99.4% | [4] 20% | [5] 63.7% | [6] 77.4% | [7] 94.7% | [8] 66.4% | [9] 99.1% | [10] 29.9%
